Laboratory results: PMC7862700, “An all-to-all approach to the identification of sequence-specific readers for epigenetic DNA modifications on cytosine”

Tests used:
Experiment in all cases: DAPPL (digital affinity profiling via proximity ligation, sequencing); 10 mM Tris-HCl pH 7.5, 50 mM NaCl, 1 mM DTT, 4% glycerol, room temperature, 30 min; GST-TFs on glutathione beads, 16-mer random dsDNA library, 0.1% formaldehyde crosslink after washing; high values mean tight binding
FEV = target: T1, FEV (Homo sapiens, UniProt Q99581 1-238); conditions: protein: recombinant; tags: N-terminal GST; dsDNA, one strand shown
T1 sequence: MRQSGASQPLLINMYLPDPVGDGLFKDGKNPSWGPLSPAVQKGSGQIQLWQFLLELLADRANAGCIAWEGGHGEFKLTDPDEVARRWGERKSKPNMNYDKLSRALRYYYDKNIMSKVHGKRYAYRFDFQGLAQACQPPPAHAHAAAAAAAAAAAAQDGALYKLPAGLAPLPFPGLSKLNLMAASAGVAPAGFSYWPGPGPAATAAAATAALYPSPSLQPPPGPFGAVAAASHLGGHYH
Summary of the method: (§1)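 The binding signal reported is, for every hexamer, its read frequency for a factor over its read frequency for the tag-only sample. Reads came from pools of yeast-expressed, GST-fused human transcription factors on glutathione beads, barcoded with DNA and mixed with that sample, which were incubated with 200 nmole of a random double-stranded 16-mer DNA library in Tris/NaCl/DTT/glycerol buffer at room temperature for 30 min. After washing, the pools were crosslinked with 0.1% formaldehyde, proximity-ligated with BsaI/T4 ligase for 1 h at 37 °C, PCR-amplified and sequenced on an Illumina NextSeq500.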

ETV5 = ETV5 (Homo sapiens, UniProt P41161 1-510); conditions: protein: recombinant; tags: N-terminal GST; dsDNA, one strand shown
Summary of the method: as §1

HSF1 = HSF1 (Homo sapiens, UniProt Q00613 1-529); conditions: protein: recombinant; tags: N-terminal GST; chain copies: 3; dsDNA, one strand shown
Summary of the method: as §1

SPIC = target: T2, SPIC (Homo sapiens, UniProt Q8N5J4 1-248); conditions: protein: recombinant; tags: N-terminal GST; dsDNA, one strand shown
T2 sequence: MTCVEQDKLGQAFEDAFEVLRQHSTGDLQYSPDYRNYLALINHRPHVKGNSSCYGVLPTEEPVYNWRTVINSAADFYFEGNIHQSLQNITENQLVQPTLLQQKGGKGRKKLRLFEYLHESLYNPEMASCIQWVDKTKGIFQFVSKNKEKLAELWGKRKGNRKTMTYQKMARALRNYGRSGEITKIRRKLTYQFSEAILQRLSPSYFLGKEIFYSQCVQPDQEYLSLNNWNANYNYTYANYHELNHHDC
Summary of the method: as §1

ELF4 = ELF4 (Homo sapiens, UniProt Q99607 1-663); conditions: protein: recombinant; tags: N-terminal GST; dsDNA, one strand shown
Summary of the method: as §1

ELK4 = target: T3, ELK4 (Homo sapiens, UniProt P28324-2 1-405); conditions: protein: recombinant; tags: N-terminal GST; dsDNA, one strand shown
T3 sequence: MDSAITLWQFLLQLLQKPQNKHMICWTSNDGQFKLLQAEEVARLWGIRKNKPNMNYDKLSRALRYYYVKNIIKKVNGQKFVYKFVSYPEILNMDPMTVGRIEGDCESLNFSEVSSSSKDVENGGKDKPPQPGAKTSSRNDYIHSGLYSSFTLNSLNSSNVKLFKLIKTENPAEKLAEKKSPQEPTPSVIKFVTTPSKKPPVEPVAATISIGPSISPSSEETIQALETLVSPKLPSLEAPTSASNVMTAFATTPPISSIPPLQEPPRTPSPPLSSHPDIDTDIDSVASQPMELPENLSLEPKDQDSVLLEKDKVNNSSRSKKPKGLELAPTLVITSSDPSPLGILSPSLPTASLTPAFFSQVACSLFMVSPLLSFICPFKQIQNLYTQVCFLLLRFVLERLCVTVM
Summary of the method: as §1

ETV2 = target: T4, ETV2 (Homo sapiens, UniProt O00321 1-342); conditions: protein: recombinant; tags: N-terminal GST; dsDNA, one strand shown
T4 sequence: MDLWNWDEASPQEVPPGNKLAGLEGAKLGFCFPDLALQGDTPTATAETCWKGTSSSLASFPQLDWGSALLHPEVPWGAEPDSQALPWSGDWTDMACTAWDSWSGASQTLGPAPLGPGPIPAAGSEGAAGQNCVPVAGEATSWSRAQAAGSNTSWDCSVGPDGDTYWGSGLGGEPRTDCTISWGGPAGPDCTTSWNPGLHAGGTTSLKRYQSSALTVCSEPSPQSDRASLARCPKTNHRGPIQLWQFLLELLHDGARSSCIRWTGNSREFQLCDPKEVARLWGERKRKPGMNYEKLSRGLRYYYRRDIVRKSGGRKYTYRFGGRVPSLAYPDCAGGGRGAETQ
Summary of the method: as §1

ELF3 = target: T5, ELF3 (Homo sapiens, UniProt P78545 1-371); conditions: protein: recombinant; tags: N-terminal GST; dsDNA, one strand shown
T5 sequence: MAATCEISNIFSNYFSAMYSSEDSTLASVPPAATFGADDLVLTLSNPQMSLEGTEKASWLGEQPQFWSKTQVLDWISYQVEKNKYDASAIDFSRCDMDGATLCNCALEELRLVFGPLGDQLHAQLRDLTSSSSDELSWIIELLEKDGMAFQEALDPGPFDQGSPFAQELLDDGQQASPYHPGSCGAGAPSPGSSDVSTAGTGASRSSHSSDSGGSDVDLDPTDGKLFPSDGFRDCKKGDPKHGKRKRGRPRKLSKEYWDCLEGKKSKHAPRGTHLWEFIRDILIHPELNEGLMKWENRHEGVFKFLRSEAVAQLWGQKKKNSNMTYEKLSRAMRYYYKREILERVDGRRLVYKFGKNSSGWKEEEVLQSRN
Summary of the method: as §1

ETV1 = ETV1 (Homo sapiens, UniProt P50549 1-477); conditions: protein: recombinant; tags: N-terminal GST; dsDNA, one strand shown
Summary of the method: as §1

ERF = target: T6, ERF (Homo sapiens, UniProt P50548 1-548); conditions: protein: recombinant; tags: N-terminal GST; dsDNA, one strand shown
T6 sequence: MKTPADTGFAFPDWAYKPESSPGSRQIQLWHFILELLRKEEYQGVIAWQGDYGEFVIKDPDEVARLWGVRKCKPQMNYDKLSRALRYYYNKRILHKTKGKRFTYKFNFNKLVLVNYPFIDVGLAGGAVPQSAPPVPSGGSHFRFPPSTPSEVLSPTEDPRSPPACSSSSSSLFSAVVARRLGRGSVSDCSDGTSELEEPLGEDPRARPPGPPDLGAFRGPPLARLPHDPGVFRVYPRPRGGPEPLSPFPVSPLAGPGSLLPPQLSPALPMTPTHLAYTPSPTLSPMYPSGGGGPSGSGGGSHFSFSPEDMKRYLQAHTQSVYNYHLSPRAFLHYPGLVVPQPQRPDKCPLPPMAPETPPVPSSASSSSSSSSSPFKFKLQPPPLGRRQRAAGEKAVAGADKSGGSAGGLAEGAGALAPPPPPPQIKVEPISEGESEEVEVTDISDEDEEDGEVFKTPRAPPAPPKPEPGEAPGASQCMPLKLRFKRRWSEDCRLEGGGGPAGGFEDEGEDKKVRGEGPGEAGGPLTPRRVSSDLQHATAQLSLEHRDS
Summary of the method: as §1

ETV3L = target: T7, ETV3L (Homo sapiens, UniProt Q6ZN32 1-361); conditions: protein: recombinant; tags: N-terminal GST; dsDNA, one strand shown
T7 sequence: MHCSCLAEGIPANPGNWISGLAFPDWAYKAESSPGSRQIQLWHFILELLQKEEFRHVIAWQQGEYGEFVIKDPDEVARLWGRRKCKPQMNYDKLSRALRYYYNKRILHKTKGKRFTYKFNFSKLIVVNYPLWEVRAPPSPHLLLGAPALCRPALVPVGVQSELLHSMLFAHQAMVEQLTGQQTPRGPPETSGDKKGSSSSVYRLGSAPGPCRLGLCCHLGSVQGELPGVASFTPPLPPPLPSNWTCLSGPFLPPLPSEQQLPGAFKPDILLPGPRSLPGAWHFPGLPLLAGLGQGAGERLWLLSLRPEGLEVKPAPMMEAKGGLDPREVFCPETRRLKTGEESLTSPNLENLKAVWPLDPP
Summary of the method: as §1

ETS2 = target: T8, ETS2 (Homo sapiens, UniProt P15036 1-469); conditions: protein: recombinant; tags: N-terminal GST; dsDNA, one strand shown
T8 sequence: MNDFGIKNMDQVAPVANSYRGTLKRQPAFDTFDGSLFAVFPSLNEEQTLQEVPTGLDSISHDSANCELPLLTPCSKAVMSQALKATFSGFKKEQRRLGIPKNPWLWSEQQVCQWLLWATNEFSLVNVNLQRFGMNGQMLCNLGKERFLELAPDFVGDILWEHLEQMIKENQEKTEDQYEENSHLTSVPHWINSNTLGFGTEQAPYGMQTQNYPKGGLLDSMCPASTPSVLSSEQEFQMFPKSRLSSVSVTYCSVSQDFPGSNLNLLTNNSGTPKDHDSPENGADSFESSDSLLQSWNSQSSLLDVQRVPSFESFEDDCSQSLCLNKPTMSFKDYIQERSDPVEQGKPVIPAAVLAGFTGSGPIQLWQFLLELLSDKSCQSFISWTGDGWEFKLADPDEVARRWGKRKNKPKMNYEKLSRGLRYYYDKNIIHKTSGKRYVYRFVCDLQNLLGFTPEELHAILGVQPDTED
Summary of the method: as §1

SPDEF = target: T9, SPDEF (Homo sapiens, UniProt O95238 1-335); conditions: protein: recombinant; tags: N-terminal GST; dsDNA, one strand shown
T9 sequence: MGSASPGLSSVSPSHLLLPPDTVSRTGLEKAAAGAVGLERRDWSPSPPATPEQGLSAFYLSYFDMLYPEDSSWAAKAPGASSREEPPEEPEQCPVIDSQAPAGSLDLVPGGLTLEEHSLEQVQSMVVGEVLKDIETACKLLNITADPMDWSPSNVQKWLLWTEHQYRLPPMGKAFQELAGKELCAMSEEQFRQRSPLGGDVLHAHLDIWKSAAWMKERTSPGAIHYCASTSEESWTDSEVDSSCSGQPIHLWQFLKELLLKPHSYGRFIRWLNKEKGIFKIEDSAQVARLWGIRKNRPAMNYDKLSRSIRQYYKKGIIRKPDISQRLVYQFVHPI
Summary of the method: as §1

ETV7 = target: T10, ETV7 (Homo sapiens, UniProt Q9Y603 1-341); conditions: protein: recombinant; tags: N-terminal GST; dsDNA, one strand shown
T10 sequence: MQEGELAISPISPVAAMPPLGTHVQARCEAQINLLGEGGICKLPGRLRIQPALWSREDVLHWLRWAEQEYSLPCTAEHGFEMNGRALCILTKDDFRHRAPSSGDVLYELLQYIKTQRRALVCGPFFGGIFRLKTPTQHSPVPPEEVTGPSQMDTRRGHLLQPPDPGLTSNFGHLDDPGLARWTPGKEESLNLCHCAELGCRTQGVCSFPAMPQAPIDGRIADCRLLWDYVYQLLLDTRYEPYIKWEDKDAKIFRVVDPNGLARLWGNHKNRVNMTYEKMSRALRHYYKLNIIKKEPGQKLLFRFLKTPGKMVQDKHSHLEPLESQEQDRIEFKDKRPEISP
Summary of the method: as §1

ELF5 = target: T11, ELF5 (Homo sapiens, UniProt Q9UKW6-2 1-255); conditions: protein: recombinant; tags: N-terminal GST; dsDNA, one strand shown
T11 sequence: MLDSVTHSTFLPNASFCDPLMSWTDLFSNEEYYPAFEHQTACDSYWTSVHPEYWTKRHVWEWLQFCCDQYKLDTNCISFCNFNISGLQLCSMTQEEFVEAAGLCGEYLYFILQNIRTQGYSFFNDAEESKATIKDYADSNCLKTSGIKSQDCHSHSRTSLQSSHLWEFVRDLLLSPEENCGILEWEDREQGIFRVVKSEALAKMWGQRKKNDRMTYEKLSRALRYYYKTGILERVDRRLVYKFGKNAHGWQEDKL
Summary of the method: as §1

ETV3 = target: T12, ETV3 (Homo sapiens, UniProt P41162-2 1-143); conditions: protein: recombinant; tags: N-terminal GST; dsDNA, one strand shown
T12 sequence: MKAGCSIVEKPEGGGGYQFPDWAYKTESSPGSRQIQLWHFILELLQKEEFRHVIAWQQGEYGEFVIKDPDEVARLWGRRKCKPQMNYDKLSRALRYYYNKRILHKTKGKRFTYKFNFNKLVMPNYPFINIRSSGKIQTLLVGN
Summary of the method: as §1

ETV6 = ETV6 (Homo sapiens, UniProt P41212 1-452); conditions: protein: recombinant; tags: N-terminal GST; dsDNA, one strand shown
Summary of the method: as §1

Chain of ETV1 (P50549 whole entry): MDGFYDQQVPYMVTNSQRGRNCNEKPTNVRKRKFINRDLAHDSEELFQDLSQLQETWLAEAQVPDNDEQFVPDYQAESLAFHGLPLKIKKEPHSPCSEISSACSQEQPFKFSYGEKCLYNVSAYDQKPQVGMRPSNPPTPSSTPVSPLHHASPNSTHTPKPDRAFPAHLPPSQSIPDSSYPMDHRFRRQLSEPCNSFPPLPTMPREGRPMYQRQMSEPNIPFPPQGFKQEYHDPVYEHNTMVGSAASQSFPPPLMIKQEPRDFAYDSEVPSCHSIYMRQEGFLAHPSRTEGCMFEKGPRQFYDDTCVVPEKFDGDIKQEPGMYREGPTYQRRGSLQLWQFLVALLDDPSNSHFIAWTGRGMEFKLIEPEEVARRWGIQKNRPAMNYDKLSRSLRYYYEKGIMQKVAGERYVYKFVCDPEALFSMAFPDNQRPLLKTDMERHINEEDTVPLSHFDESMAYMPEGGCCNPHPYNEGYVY
Chain of HSF1 (Q00613 whole entry): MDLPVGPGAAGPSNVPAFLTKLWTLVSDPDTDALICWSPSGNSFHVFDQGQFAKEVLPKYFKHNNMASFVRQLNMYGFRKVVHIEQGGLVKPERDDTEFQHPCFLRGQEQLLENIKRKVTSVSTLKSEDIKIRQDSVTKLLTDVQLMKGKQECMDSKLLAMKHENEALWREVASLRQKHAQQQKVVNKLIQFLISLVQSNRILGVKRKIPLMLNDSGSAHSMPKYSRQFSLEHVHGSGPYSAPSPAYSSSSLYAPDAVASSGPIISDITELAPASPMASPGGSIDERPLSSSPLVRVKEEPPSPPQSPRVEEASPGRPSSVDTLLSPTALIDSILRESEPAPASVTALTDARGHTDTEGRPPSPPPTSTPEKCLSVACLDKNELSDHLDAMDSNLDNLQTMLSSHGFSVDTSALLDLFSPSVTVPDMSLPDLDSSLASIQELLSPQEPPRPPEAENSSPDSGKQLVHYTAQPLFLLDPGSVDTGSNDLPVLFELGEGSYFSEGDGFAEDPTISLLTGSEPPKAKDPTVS
Chain of ETV6 (P41212 whole entry): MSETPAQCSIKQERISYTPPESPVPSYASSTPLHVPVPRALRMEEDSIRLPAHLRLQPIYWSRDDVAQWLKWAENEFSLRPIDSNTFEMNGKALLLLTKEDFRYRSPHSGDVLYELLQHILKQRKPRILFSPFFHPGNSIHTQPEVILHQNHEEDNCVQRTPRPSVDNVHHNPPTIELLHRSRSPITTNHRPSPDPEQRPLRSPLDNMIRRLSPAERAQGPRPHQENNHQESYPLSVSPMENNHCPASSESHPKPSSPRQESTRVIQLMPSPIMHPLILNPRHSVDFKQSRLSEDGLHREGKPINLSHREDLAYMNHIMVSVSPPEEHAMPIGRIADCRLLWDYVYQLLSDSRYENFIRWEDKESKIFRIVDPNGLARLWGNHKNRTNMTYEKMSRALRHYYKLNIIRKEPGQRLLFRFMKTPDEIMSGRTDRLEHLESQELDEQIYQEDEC
Chain of ELF4 (Q99607 whole entry): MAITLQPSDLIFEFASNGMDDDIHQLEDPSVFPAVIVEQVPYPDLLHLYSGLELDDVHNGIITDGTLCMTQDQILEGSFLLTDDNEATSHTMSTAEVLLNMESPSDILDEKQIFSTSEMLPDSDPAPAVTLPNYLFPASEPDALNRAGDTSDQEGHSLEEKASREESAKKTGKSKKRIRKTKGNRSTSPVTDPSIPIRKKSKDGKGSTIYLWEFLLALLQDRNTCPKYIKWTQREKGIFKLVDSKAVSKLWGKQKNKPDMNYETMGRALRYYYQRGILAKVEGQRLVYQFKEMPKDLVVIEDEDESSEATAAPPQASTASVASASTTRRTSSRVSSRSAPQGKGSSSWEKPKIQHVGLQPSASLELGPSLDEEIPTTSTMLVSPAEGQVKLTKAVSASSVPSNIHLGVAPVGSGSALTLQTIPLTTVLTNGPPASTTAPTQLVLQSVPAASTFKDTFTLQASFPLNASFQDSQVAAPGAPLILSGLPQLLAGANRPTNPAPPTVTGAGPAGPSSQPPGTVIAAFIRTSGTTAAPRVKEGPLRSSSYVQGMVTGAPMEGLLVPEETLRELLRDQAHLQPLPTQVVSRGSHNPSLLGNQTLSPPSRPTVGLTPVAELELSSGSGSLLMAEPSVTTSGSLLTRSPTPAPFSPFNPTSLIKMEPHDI
Chain of ETV5 (P41161 whole entry): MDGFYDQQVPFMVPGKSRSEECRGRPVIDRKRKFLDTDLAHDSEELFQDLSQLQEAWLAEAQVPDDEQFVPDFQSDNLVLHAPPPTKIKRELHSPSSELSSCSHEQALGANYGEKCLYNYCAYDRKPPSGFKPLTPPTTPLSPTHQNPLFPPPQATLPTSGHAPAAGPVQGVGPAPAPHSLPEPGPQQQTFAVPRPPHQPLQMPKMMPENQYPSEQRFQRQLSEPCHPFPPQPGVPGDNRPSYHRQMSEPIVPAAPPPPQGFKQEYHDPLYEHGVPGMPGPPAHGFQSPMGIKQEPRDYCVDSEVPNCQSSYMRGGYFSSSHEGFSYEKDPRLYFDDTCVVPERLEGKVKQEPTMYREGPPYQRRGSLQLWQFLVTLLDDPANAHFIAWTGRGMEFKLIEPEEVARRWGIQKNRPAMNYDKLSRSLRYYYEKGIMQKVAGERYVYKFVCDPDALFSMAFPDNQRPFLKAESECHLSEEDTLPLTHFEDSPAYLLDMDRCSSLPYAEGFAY

Sequence: TGCTAC
- binding signal (FEV): 1.36 fold enrichment (6-mer frequency, TF over GST control)
- binding signal (ETV5): 1.25 fold enrichment (6-mer frequency, TF over GST control)
- binding signal (HSF1): 1.03 fold enrichment (6-mer frequency, TF over GST control)
- binding signal (SPIC): 1.41 fold enrichment (6-mer frequency, TF over GST control)
- binding signal (ELF4): 1.23 fold enrichment (6-mer frequency, TF over GST control)
- binding signal (ELK4): 1.4 fold enrichment (6-mer frequency, TF over GST control)
- binding signal (ETV2): 1.24 fold enrichment (6-mer frequency, TF over GST control)
- binding signal (ELF3): 1.25 fold enrichment (6-mer frequency, TF over GST control)
- binding signal (ETV1): 1.42 fold enrichment (6-mer frequency, TF over GST control)
- binding signal (ERF): 1.39 fold enrichment (6-mer frequency, TF over GST control)
- binding signal (ETV3L): 1.3 fold enrichment (6-mer frequency, TF over GST control)
- binding signal (ETS2): 1.23 fold enrichment (6-mer frequency, TF over GST control)
- binding signal (SPDEF): 1.26 fold enrichment (6-mer frequency, TF over GST control)
- binding signal (ETV7): 1.23 fold enrichment (6-mer frequency, TF over GST control)
- binding signal (ELF5): 1.17 fold enrichment (6-mer frequency, TF over GST control)
- binding signal (ETV3): 1.23 fold enrichment (6-mer frequency, TF over GST control)
- binding signal (ETV6): 1.16 fold enrichment (6-mer frequency, TF over GST control)
